Reference: the supplement of paper PMC10849652
The full data set covers some 7,900 targets. This sample favours those with a hit. About 0.6% of all pairs of compound and target were hits.

Key:
Test in all cases: log2 fold change, soluble protein after heating vs DMSO (PISA); higher = thermal stabilisation; K562 cells, 10 uM, 30 min; active = over 0.2 and 3.5 SD of the protein, either way, in both replicates (recomputed)
erlotinib = compound: C#Cc1cccc(Nc2ncnc3cc(OCCOC)c(OCCOC)cc23)c1 [erlotinib]
Summary of the method: (§1)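 Soluble protein was quantified by TMTpro 16plex LC-MS/MS after channel sums were equalised. It was obtained as the supernatant after 21,000xg for 90 min from pooled aliquots of K562 cells (2×10^6 cells/mL, 10 μM compound, 30 min) heated for 3 min across 48°C-58°C and extracted in PBS with 0.5% NP-40 at 4°C. Thermal stability values are relative to control samples and come from duplicates. They are given as log2 fold changes.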

[1] = compound: C/C(=N\NC(=O)C1=CC(=CC=C1)S(=O)(=O)N2CCOCC2)/C3=C(C=CC(=C3)Cl)O
Summary of the method: as §1

[2] = compound: C1=CC(=C(C=C1Cl)C2=NC3=NC=CN=C3C(=N2)NC4=CC=NC=C4)F
Summary of the method: as §1

[3] = compound: C1=CC(=CC=C1C2=NC3=C(N2)C=C(C=C3)C(=O)N)OC4=CC=C(C=C4)Cl
Summary of the method: as §1

[4] = compound: C1=CC2=C(C=CC(=C2)/C=C\3/C(=O)NC(=NCC4=CC=CS4)S3)N=C1
Summary of the method: as §1

[5] = compound: C1=CC2=NC=CN=C2C=C1/C=C/3\C(=O)NC(=O)S3
Summary of the method: as §1

[6] = compound: C1=CC=C(C=C1)C2=NC(=C(N2)C3=CC=NC=C3)C4=CC(=C(C=C4)Cl)O
Summary of the method: as §1

[7] = compound: C1=CC=C2C(=C1)C3=NNC4=CC=CC(=C43)C2=O
Summary of the method: as §1

[8] = compound: C1CCN(C1)C(=O)NC2=CC=CC(=C2)NC3=NC=C(C(=N3)NCCC4=CN=CN4)Br
Summary of the method: as §1

[9] = compound: C1CN(CCC1(CC2=CC=C(C=C2)Cl)N)C3=NC=NC4=C3C=CN4
Summary of the method: as §1

IRAK-1-4 Inhibitor I = compound: C1COCCN1CCN2C3=CC=CC=C3N=C2NC(=O)C4=CC(=CC=C4)[N+](=O)[O-] [IRAK-1-4 Inhibitor I]
Summary of the method: as §1

ibrutinib = compound: C=CC(=O)N1CCC[C@@H](n2nc(-c3ccc(Oc4ccccc4)cc3)c3c(N)ncnc32)C1 [ibrutinib]
Summary of the method: as §1

[10] = compound: CC(=O)c1cnc2ccc(-c3cc(Cl)c(O)c(Cl)c3)nc2c1N[C@H]1CC[C@H](CN(C)C)CC1
Summary of the method: as §1

ralimetinib = compound: CC(C)(C)Cn1c(N)nc2ccc(-c3[nH]c(C(C)(C)C)nc3-c3ccc(F)cc3)nc21 [ralimetinib]
Summary of the method: as §1

[11] = compound: CC(C)(O)CC(=O)NCCn1ccc2ncnc(Nc3ccc(Oc4cccc(C(F)(F)F)c4)c(Cl)c3)c21
Summary of the method: as §1

[12] = compound: CC(C)C1=C2N=C(C=C(N2N=C1)NCC3=CC=CC=C3)NCCCCCCN
Summary of the method: as §1

[13] = compound: CC(C)C[C@@H](C=O)NC(=O)[C@H](CC(C)C)NC(=O)[C@H](CC(C)C)NC(=O)OCc1ccccc1
Summary of the method: as §1

pinometostat = compound: CC(C)N(C[C@H]1O[C@@H](n2cnc3c(N)ncnc32)[C@H](O)[C@@H]1O)[C@H]1C[C@@H](CCc2nc3cc(C(C)(C)C)ccc3[nH]2)C1 [pinometostat]
Summary of the method: as §1

[14] = compound: CC1=C(C(CC(=O)N1)C2=CC=C(C=C2)C(F)(F)F)C(=O)NC3=C(C=C4C(=C3)C=NN4)F
Summary of the method: as §1

[15] = compound: CC1=C(C2=C(C=C1)C(=O)C3=CC=CC=C3N2CCCN)C
Summary of the method: as §1

Measured: log2 fold change

POLR2A (UniProt P24928)
inactive: erlotinib -0.018 | [1] -0.019 | [2] -0.008 | [3] 0.024 | [4] 0.013 | [5] 0.039 | [6] 0.019 | [7] 0.026 | [8] 0.111 | [9] -0.042 | IRAK-1-4 Inhibitor I -0.029 | ibrutinib 0.054 | ralimetinib 0.011 | [11] -0.065 | [12] 0.19 | [13] 0.005 | pinometostat -0.004 | [14] -0.046 | [15] 0.033
active: [10] 0.342

PLEKHM2 (UniProt Q8IWE5)
inactive: erlotinib 0.228 | [1] 0.07 | [2] 0.034 | [3] -0.03 | [4] 0.075 | [5] 0.069 | [6] 0.082 | [7] -0.065 | [8] -0.005 | [9] -0.066 | IRAK-1-4 Inhibitor I -0.018 | ibrutinib -0.073 | [10] -0.085 | ralimetinib 0.162 | [11] 0.016 | [12] -0.034 | [13] -0.102 | pinometostat -0.042 | [14] -0.069 | [15] 0.016

PIP4P1 isoform 2 (UniProt Q86T03)
Sequence of UniProt Q86T03 (Q86T03 whole entry, looked up): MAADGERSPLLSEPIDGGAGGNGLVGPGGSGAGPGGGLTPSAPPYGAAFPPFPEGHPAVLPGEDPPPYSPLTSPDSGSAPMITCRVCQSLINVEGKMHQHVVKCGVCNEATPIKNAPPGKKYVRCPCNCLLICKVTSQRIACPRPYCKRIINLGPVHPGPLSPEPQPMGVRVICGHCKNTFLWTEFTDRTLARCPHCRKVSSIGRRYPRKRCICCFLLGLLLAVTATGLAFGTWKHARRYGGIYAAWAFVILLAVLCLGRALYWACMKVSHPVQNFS
active: [12] -0.329
inactive: erlotinib 0.057 | [1] 0.001 | [2] 0.052 | [3] -0.014 | [4] -0.104 | [5] 0.068 | [6] 0.002 | [7] 0.035 | [8] -0.028 | [9] 0.101 | IRAK-1-4 Inhibitor I -0.011 | ibrutinib 0.003 | [10] -0.002 | ralimetinib 0.003 | [11] -0.004 | [13] 0.022 | pinometostat -0.031 | [14] 0.131 | [15] -0.062

PEX11B (UniProt O96011)
Sequence of UniProt O96011 (O96011 whole entry, looked up, change not shown): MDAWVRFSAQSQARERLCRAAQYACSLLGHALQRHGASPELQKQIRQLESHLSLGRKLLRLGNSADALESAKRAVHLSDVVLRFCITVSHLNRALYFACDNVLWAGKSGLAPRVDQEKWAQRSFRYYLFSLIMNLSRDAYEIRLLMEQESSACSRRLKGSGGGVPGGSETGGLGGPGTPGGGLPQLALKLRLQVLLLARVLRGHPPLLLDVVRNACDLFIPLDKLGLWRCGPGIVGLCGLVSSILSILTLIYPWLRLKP
inactive: erlotinib 0.016 | [1] 0.058 | [2] 0.162 | [3] -0.001 | [4] 0.056 | [5] 0.087 | [6] 0.142 | [7] -0.012 | [8] -0.097 | [9] 0.041 | IRAK-1-4 Inhibitor I 0.025 | ibrutinib 0.04 | [10] 0.032 | ralimetinib 0.005 | [11] 0.008 | [12] 0.075 | [13] -0.058 | pinometostat -0.031 | [14] 0.055 | [15] 0.012

PRKCG (UniProt P05129)
inactive: erlotinib -0.04 | [1] 0.058 | [2] 0.052 | [3] 0.04 | [4] 0.144 | [5] -0.033 | [6] 0.074 | [7] 0.023 | [8] -0.052 | [9] -0.138 | IRAK-1-4 Inhibitor I 0.025 | ibrutinib -0.024 | [10] -0.351 | ralimetinib 0.049 | [11] -0.099 | [12] -0.097 | [13] 0.055 | pinometostat 0.054 | [14] 0.037 | [15] 0.028

PJA2 (UniProt O43164)
Sequence of UniProt O43164 (O43164 whole entry, looked up): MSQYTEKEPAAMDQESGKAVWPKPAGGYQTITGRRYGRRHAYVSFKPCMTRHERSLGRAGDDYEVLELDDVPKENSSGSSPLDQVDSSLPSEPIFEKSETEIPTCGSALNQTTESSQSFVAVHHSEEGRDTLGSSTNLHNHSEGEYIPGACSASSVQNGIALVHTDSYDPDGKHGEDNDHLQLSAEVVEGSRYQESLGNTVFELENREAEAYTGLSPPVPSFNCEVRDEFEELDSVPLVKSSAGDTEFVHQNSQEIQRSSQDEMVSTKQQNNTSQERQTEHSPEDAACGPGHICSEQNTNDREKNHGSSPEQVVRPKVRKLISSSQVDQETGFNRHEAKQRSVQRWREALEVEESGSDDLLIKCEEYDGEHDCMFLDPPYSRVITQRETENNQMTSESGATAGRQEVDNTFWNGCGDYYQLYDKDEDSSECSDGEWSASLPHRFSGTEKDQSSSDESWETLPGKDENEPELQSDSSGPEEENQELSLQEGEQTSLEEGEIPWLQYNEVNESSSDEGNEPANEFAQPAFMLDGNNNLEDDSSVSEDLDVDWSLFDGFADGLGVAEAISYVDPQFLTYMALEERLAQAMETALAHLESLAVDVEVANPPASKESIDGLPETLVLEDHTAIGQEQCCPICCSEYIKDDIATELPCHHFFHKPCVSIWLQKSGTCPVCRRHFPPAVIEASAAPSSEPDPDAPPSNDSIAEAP
inactive: erlotinib -0.006 | [1] -0.047 | [2] -0.049 | [3] 0.018 | [4] 0.003 | [5] 0.071 | [6] -0.061 | [7] -0.112 | [8] -0.024 | [9] -0.009 | IRAK-1-4 Inhibitor I 0.061 | ibrutinib 0.023 | [10] 0.091 | ralimetinib -0.004 | [11] -0.02 | [12] -0.013 | [13] 0.169 | pinometostat -0.005 | [14] 0.05
active: [15] -0.308

PMPCB (UniProt O75439)
Sequence of UniProt O75439 (O75439 whole entry, looked up): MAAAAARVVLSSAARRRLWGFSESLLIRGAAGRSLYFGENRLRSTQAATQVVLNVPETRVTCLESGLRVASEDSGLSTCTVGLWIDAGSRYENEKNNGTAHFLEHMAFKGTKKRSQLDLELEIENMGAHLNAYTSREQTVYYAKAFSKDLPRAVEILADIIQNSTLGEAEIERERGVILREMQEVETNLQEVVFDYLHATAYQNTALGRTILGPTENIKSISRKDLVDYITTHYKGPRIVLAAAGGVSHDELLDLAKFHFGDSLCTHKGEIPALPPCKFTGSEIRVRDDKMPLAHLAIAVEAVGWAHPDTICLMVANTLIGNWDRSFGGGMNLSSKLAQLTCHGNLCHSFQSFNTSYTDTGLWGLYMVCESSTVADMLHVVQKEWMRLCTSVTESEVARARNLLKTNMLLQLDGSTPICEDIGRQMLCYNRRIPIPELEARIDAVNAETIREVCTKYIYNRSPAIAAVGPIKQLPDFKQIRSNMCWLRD
inactive: erlotinib -0.022 | [1] 0 | [2] 0.031 | [3] 0.024 | [4] 0.019 | [5] 0.007 | [6] 0.023 | [7] 0.078 | [8] -0.014 | [9] 0.046 | IRAK-1-4 Inhibitor I 0.035 | ibrutinib 0.008 | [10] 0.01 | ralimetinib 0.064 | [11] -0.108 | [12] 0.04 | [13] 0.012 | pinometostat -0.022 | [14] 0 | [15] 0.015

PTPN12 (UniProt Q05209)
inactive: erlotinib 0.005 | [1] -0.007 | [2] -0.011 | [3] 0.004 | [4] 0.022 | [5] 0.101 | [6] -0.021 | [7] -0.036 | [8] -0.039 | [9] -0.05 | IRAK-1-4 Inhibitor I -0.011 | ibrutinib -0.008 | ralimetinib 0.004 | [11] 0.039 | [12] -0.101 | [13] 0.057 | pinometostat 0.045 | [14] -0.004 | [15] 0.004
active: [10] 0.264

POLR3K (UniProt Q9Y2Y1)
Sequence of UniProt Q9Y2Y1 (Q9Y2Y1 whole entry, looked up): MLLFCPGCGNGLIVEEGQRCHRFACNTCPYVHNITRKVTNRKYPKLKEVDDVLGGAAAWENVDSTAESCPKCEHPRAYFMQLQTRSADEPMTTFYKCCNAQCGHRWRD
active: [6] -0.235
inactive: erlotinib -0.082 | [1] 0.005 | [2] -0.005 | [3] 0.007 | [4] -0.057 | [5] -0.038 | [7] -0.056 | [8] -0.006 | [9] 0.031 | IRAK-1-4 Inhibitor I 0.026 | ibrutinib 0.044 | [10] -0.013 | ralimetinib -0.084 | [11] -0.07 | [12] 0.124 | [13] 0.089 | pinometostat 0.043 | [14] 0.032 | [15] -0.039

PTGR2 (UniProt Q8N8N7)
Sequence of UniProt Q8N8N7 (Q8N8N7 whole entry, looked up): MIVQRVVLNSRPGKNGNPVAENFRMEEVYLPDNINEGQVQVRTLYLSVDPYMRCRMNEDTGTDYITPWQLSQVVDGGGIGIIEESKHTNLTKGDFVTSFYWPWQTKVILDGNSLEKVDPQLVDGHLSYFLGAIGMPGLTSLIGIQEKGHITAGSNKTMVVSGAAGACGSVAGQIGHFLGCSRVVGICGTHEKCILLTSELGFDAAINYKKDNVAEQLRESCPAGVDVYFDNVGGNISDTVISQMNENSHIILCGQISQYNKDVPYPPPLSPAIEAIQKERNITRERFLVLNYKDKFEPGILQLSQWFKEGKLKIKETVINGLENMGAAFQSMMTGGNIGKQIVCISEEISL
inactive: erlotinib -0.015 | [1] -0.027 | [2] 0.016 | [3] -0.023 | [4] 0.365 | [5] -0.01 | [6] 0.062 | [7] 0.056 | [8] -0.023 | [9] 0.131 | IRAK-1-4 Inhibitor I 0 | ibrutinib 0.321 | [10] -0.328 | ralimetinib -0.016 | [11] -0.042 | [12] 0.121 | [13] 0.001 | pinometostat 0.074 | [14] 0.005 | [15] 0.011

POLR3B (UniProt Q9NW08)
Sequence of UniProt Q9NW08 (Q9NW08 whole entry, looked up): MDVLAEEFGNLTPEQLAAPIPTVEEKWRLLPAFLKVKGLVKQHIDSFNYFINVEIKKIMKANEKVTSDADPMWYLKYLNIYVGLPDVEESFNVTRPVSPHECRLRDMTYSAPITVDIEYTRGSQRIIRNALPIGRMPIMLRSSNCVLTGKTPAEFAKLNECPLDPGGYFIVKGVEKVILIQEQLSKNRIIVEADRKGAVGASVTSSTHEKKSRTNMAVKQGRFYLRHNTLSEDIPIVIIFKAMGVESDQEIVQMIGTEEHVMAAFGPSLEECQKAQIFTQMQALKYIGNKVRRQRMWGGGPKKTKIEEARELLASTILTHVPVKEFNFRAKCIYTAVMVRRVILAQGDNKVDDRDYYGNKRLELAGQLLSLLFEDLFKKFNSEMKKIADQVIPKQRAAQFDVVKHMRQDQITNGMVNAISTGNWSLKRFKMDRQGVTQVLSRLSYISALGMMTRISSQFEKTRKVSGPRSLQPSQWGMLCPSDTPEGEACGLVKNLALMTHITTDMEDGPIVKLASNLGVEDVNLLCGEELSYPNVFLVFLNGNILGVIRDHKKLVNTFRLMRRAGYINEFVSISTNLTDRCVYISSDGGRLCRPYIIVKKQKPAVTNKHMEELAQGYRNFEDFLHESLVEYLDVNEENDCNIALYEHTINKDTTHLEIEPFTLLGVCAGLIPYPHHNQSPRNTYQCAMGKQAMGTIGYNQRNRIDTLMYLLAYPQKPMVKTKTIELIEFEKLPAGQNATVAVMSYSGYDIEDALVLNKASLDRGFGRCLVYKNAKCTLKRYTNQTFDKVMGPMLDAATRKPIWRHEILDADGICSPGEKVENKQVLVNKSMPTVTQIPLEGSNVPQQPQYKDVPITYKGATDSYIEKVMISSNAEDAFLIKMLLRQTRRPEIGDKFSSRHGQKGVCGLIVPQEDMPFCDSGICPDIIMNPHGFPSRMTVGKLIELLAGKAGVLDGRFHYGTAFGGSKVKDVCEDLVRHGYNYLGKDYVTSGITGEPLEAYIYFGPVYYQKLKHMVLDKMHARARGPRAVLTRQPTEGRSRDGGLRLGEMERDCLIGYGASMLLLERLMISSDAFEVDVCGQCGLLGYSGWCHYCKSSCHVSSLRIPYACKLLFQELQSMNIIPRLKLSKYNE
active: [15] 0.297
inactive: erlotinib -0.022 | [1] -0.027 | [2] -0.003 | [3] -0.09 | [4] 0.004 | [5] 0.022 | [6] 0.025 | [7] -0.018 | [8] 0.194 | [9] -0.088 | IRAK-1-4 Inhibitor I -0.121 | ibrutinib -0.048 | [10] 0.044 | ralimetinib 0.052 | [11] -0.116 | [12] -0.183 | [13] 0.055 | pinometostat 0.115 | [14] -0.035

PCLAF (UniProt Q15004)
Sequence of UniProt Q15004 (Q15004 whole entry, looked up): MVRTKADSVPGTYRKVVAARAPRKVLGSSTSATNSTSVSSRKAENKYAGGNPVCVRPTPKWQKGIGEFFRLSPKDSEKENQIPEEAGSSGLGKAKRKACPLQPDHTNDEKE
inactive: erlotinib 0.073 | [1] -0.017 | [2] -0.066 | [3] 0.016 | [4] -0.039 | [5] 0.033 | [6] -0.105 | [7] -0.13 | [8] -0.036 | [9] 0.032 | IRAK-1-4 Inhibitor I 0.055 | ibrutinib 0.034 | [10] -0.061 | ralimetinib -0.012 | [11] 0.036 | [12] 0.184 | pinometostat -0.012 | [14] 0.139 | [15] -0.088
active: [13] 0.278

PSMC2 (UniProt P35998)
Sequence of UniProt P35998 (P35998 whole entry, looked up): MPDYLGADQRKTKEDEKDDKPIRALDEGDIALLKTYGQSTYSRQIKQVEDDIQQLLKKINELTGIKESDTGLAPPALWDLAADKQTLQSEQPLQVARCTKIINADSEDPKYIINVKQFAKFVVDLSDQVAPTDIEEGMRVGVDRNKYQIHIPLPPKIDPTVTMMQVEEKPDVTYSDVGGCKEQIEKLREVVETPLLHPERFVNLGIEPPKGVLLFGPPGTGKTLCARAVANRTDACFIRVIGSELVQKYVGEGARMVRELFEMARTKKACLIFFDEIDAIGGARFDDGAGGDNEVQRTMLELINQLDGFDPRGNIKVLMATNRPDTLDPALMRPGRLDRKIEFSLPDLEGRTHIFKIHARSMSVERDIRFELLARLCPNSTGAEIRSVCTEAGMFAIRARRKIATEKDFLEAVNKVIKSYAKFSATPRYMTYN
inactive: erlotinib -0.05 | [1] -0.054 | [2] -0.057 | [3] 0.008 | [4] -0.001 | [5] -0.03 | [6] 0.019 | [7] 0.02 | [8] -0.007 | [9] -0.031 | IRAK-1-4 Inhibitor I -0.024 | ibrutinib -0.009 | [10] 0.079 | ralimetinib 0.046 | [11] 0.011 | [12] 0.053 | [13] -0.183 | pinometostat 0.033 | [14] 0.039 | [15] -0.039

PRKAR1B (UniProt P31321)
Sequence of UniProt P31321 (P31321 whole entry, looked up): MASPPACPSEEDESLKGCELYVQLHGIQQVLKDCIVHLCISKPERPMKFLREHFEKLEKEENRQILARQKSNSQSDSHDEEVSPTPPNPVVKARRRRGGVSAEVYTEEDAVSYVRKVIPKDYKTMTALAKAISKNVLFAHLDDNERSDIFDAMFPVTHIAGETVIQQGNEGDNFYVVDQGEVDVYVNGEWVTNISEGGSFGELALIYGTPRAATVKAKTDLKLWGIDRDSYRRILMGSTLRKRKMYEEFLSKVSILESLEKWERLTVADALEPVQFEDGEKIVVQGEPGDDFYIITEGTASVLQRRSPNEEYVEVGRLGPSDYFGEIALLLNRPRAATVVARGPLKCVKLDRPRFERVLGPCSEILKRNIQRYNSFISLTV
inactive: erlotinib -0.027 | [1] -0.056 | [2] -0.036 | [3] 0.013 | [4] 0.205 | [5] 0.282 | [6] -0.006 | [7] 0.102 | [8] 0.086 | [9] -0.077 | IRAK-1-4 Inhibitor I 0.005 | ibrutinib 0.004 | [10] -0.112 | ralimetinib 0.143 | [11] -0.013 | [12] -0.11 | [13] 0.007 | pinometostat 0.105 | [14] -0.079 | [15] -0.104

PARN (UniProt O95453)
Sequence of UniProt O95453 (O95453 whole entry, looked up): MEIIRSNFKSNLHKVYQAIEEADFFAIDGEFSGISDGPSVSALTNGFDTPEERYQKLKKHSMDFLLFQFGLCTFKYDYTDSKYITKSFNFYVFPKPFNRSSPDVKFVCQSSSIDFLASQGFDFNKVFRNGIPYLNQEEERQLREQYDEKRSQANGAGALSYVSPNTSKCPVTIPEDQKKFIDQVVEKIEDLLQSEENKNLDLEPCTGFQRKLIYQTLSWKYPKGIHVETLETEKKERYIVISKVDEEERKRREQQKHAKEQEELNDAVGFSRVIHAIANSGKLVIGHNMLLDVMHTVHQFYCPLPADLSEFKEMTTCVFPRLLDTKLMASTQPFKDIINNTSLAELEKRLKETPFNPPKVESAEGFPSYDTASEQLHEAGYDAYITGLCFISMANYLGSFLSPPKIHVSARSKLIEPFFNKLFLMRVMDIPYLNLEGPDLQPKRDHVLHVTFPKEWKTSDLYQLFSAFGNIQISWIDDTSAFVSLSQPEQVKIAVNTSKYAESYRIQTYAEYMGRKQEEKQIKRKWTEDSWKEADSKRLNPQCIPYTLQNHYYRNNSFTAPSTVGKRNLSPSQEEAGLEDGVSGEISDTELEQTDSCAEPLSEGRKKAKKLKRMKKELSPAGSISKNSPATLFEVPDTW
inactive: erlotinib 0 | [1] 0.052 | [2] 0.08 | [3] -0.008 | [4] -0.028 | [5] 0.034 | [6] -0.019 | [7] -0.001 | [8] -0.02 | [9] 0.109 | IRAK-1-4 Inhibitor I 0.002 | ibrutinib -0.047 | [10] -0.092 | ralimetinib -0.013 | [11] -0.02 | [12] -0.025 | [13] 0.018 | pinometostat -0.018 | [14] 0.01 | [15] 0.033
